Laboratory results as given in PubChem BioAssay AID1159580 (chemical genetic matrix, 2015).
Where “and” joins values, the source holds several entries; their conditions need not be identical. Equal values may be shown once. Screen size: about 5,500 compounds; about 2,000 (36%) were called active. Not shown: some 18% with an inconclusive outcome. Rule as the data show it: active = normalized growth mostly below about 0.91 (no sharp cut-off); inconclusive = no clear call, values can overlap the other calls; inactive = mostly above about 0.92. This is one part of the list.

Experiment: chemical genetic growth profiling, strain panel (AID 1159580);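 also: tested at 20 µM; growth read once vehicle control cultures reached saturation at 30 °C; 1 = growth at the plate median or of vehicle wells; lower values mean less growth of the strain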
Conditions: S. cerevisiae deletion strains, growth OD

Measured: normalized growth

COc1ccc(C[C@H](N)C(=O)N[C@@H]2[C@@H](CO)OC(n3cnc4c(N(C)C)ncnc43)[C@@H]2O)cc1 (stereo partly specified)
inactive: locus YAL013W, strain DEP1, active compounds read low 1.01 | locus YAL021C, strain ccr4, active compounds read low 0.977 | locus YAL026C, strain drs2, active compounds read low 0.996 | locus YAL030W, strain snc1, active compounds read low 0.996 | locus YBL061C, strain skt5, active compounds read low 0.996 | locus YBR009C, strain hhf1, active compounds read low 0.988 | locus YBR021W, strain FUR4, active compounds read low 1 | locus YBR023C, strain chs3, active compounds read low 0.986 | locus YBR171W, strain sec66, active compounds read low 0.976 | locus YBR229C, strain ROT2, active compounds read low 1.01 | locus YBR231C, strain swc5, active compounds read low 0.994 | locus YBR279W, strain paf1, active compounds read low 0.992 | locus YCL011C, strain gbp2, active compounds read low 1 | locus YCL016C, strain dcc1, active compounds read low 1.01 | locus YCL029C, strain bik1, active compounds read low 1.02 | locus YCL069W, strain vba3, active compounds read low 0.992 | locus YCR088W, strain abp1, active compounds read low 0.992 | locus YDL005C, strain med2, active compounds read low 0.995 | locus YDL035C, strain GPR1, active compounds read low 1 | locus YDL040C, strain nat1, active compounds read low 1.01 | locus YDL074C, strain BRE1, active compounds read low 0.988 | locus YDL101C, strain DUN1, active compounds read low 1.01 | locus YDL134C, strain PPH21, active compounds read low 1 | locus YDL185W, strain tfp1, active compounds read low 1.02 | locus YDL192W, strain arf1, active compounds read low 1.02 | locus YDR001C, strain nth1, active compounds read low 0.982 | locus YDR069C, strain doa4, active compounds read low 0.981 | locus YDR101C, strain arx1, active compounds read low 1.02 | locus YDR137W, strain rgp1, active compounds read low 1.01 | locus YDR150W, strain NUM1, active compounds read low 1 | locus YDR159W, strain sac3, active compounds read low 0.981 | locus YDR162C, strain NBP2, active compounds read low 1.02 | locus YDR195W, strain ref2 0.969 | locus YDR297W, strain sur2, active compounds read low 0.996 | locus YDR318W, strain mcm21, active compounds read low 1.02 | locus YDR334W, strain swr1, active compounds read low 0.977 | locus YDR335W, strain msn5, active compounds read low 0.985 | locus YDR388W, active compounds read low 1.02 | locus YDR392W, strain spt3, active compounds read low 1.01 | locus YDR502C, strain sam2, active compounds read low 1 | locus YEL003W, strain gim4, active compounds read low 0.999 | locus YEL037C, strain rad23, active compounds read low 1 | locus YEL061C, strain CIN8 (second series), active compounds read low 0.99 | locus YEL061C, strain CIN8, active compounds read low 1 | locus YER015W, strain faa2, active compounds read low 0.991 | locus YER016W, strain bim1, active compounds read low 1.01 | locus YER110C, active compounds read low 1.02 | locus YER111C, strain swi4, active compounds read low 0.977 | locus YER155C, strain BEM2 (second series), active compounds read low 1.03 | locus YER155C, strain BEM2, active compounds read low 1 | locus YER167W, strain BCK2, active compounds read low 1.02 | locus YFR010W, strain ubp6, active compounds read low 0.995 | locus YGL078C, strain dbp3, active compounds read low 1.02 | locus YGL086W, strain mad1, active compounds read low 1.02 | locus YGL167C, strain pmr1, active compounds read low 1.01 | locus YGL173C, strain kem1, active compounds read low 0.988 | locus YGL227W, strain vid30, active compounds read low 0.992 | locus YGL240W, strain doc1, active compounds read low 0.987 | locus YGL248W, strain PDE1, active compounds read low 1.01 | locus YGL253W, strain hxk2, active compounds read low 0.981 | locus YGR078C, strain PAC10, active compounds read low 0.99 | locus YGR135W, strain pre9, active compounds read low 1 | locus YGR229C, strain SMI1, active compounds read low 0.996 | locus YGR252W, strain gcn5, active compounds read low 1.06 | locus YHR013C, strain ard1, active compounds read low 0.983 | locus YHR027C, strain rpn1, active compounds read low 0.991 | locus YHR030C, strain SLT2, active compounds read low 1.01 | locus YHR079C, strain IRE1 (second series), active compounds read low 1.02 | locus YHR079C, strain IRE1, active compounds read low 0.98 | locus YHR094C, strain hxt1, active compounds read low 1.02 | locus YHR129C, strain ARP1, active compounds read low 1.01 | locus YHR142W, strain chs7, active compounds read low 1 | locus YHR200W, strain rpn10, active compounds read low 1.03 | locus YIL066C, strain RNR3, active compounds read low 1.02 | locus YIL073C, strain SPO22, active compounds read low 1.06 | locus YIL125W, strain kgd1, active compounds read low 1.01 | locus YIR030C, strain dcg1, active compounds read low 1.02 | locus YJL092W, strain hpr5, active compounds read low 0.988 | locus YJL095W, strain BCK1 (second series), active compounds read low 1 | locus YJL095W, strain BCK1, active compounds read low 0.997 and 0.996 | locus YJL115W, strain asf1, active compounds read low 0.984 | locus YJL129C, strain trk1, active compounds read low 0.987 | locus YJL134W, strain LCB3, active compounds read low 1 | locus YJL154C, strain vps35, active compounds read low 0.996 | locus YJL164C, strain tpk1, active compounds read low 1.01 | locus YJL166W, strain qcr8, active compounds read low 0.979 | locus YJL168C, strain set2, active compounds read low 1.01 | locus YJL187C, strain SWE1 (second series), active compounds read low 1.01 | locus YJL187C, strain SWE1, active compounds read low 0.998 | locus YJR043C, strain POL32, active compounds read low 0.995 | locus YJR066W, strain TOR1, active compounds read low 0.937
